D3 ag – agonists of human D3 dopamine receptor. D3R DiscoveRx beta-arrestin cells, luminescence, 90 min. AID 652048. max activation, %. P35462. actives 0.58% (n = 410,000); in the data active means max activation above about 30%; further: 0% is about no effect
Target sequence (P35462 whole entry, looked up): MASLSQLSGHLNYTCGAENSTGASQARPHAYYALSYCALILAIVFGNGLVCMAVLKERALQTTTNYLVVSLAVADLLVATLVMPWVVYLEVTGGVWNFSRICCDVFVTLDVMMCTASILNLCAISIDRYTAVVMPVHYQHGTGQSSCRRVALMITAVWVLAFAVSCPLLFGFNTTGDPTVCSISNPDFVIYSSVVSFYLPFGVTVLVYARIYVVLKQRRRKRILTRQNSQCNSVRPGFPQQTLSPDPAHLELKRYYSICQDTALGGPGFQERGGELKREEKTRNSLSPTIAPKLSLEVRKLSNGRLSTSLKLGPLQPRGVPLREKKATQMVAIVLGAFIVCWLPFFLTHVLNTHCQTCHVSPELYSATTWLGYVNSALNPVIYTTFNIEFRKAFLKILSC
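Cells at 1500/well, incubated overnight, then treated with pinned compounds (dopamine as control) for 90 min at 37 degrees C. DiscoveRx reagent added for 30 - 60 minutes at room temperature; luminescence read.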
D3 antag – blocks the human D3 dopamine receptor. D3R cells, DiscoveRx beta-arrestin luminescence, antagonist mode; stronger effect = lower value. max response, negative = inhibition, %. actives 2.5% (n = 360,000). P35462. AID 652054; in the data active means max response below about -50%; further: on the % scale 0 is the no-effect control and ±100 the full control effect
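Cells expressing the human receptor were seeded at 1500 cells/well, incubated overnight at 37 degrees C in 5% CO2, then exposed to library compounds with dopamine controls for 90 minutes at 37 degrees C before luminescent detection.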
D1 antag – antagonists of human D1 dopamine receptor. HEK293 TREx D1 cells, calcium flux, dopamine EC80; stronger effect = lower value. actives 3.2% (n = 360,000). activity change, negative = inhibition, % at 10 µM. P21728; in the data active means activity change below about -30%; further: on the % scale 0 is the no-effect control and ±100 the full control effect
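After overnight tetracycline induction at 30 C, force-coupled D1 HEK293 cells took up a no-wash calcium dye at room temperature. Compounds were added and monitored 180 s, and the response to EC80 dopamine was then recorded.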
D1 PAM – enhances dopamine response at the human D1 receptor; P21728; potentiation, % at 10 µM; actives 0.036% (n = 360,000); HEK293 TREx D1 cells, calcium flux, dopamine EC20 potentiation; in the data active means potentiation above about 30%; further: 0% is about no effect
D1 ag – human D1 receptor agonism. P21728. HEK293 T-REx D1 cells, calcium flux, agonist mode. activation, % at 2 µM. actives 1% (n = 360,000); in the data active means activation above about 30%; further: 0% is about no effect
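Inducible HEK293 T-REx D1 cells, force-coupled to calcium signalling, were plated at 4000 cells/well with tetracycline and held overnight at 30 C. After no-wash calcium dye loading, compound-evoked calcium rise over 180 s flagged agonists.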
Numbers without * were called inactive; ? = inconclusive; . = no result shown; ! = not active in a repeat. Most compounds without a hit are left out; they make up all but 6.1% or so of the library.

SMILES	D3 ag	D3 antag	D1 antag	D1 PAM	D1 ag
COc1nc(C)ccc1-c1noc(-c2ccccn2)n1	-10	-17	-9	-6	-2
CC(C)OC(=O)c1cc(NC(=S)Nc2ccc([N+](=O)[O-])cc2)cc(C(=O)OC(C)C)c1	3	-63*	5	-3	2
Oc1ccc(-c2csc(Nc3ccccn3)n2)cc1	-4	-2	-79*	-20	2
CC(C)NS(=O)(=O)c1ccc(Oc2ncc(C(F)(F)F)cc2Cl)cc1	2	5	-26	-7	22
COc1ccc(Cl)cc1NS(=O)(=O)c1cccc(C(=O)NC2CCN(Cc3ccccc3)CC2)c1	-25	-104*	.	.	.
COc1ccc(Br)cc1CNC(=O)c1cc(=O)[nH]c2ccc(S(=O)(=O)N3CCCCC3)cc12	-11	.	-11	0	-3
C=CCNC(=S)NC(=O)c1ccc(C)c(Br)c1	-1	19	.	2	3
Cc1ccccc1NC(=O)/C(C#N)=C/c1ccc(Cl)cc1Cl	-8	.	3	-1	0
CCn1c(CNc2ccc(F)cc2)nnc1SCC(=O)N1CCCc2ccccc21	-3	-19	-31*	1	2
COc1ccc2c(c1)[nH]c1c(N3CCSCC3)ncnc12	30*	70	-14	5	20
COc1ccc(Cl)cc1NC(=O)CN(C)C(=O)c1cc2c(s1)CCCC2	-15	-8	-38*	-5	6
C=CCn1c(N)c(C(=O)OCC)sc1=S	4	9	27	-7	1
COc1ccc2ccccc2c1CN1CCN(Cc2ccccc2)CC1	-30	-71*	-9	-12	-1
O=C(NC1CCCCC1)c1ccc2c(c1)N(Cc1cccc(Cl)c1)C(=O)c1ccccc1S2(=O)=O	-10	.	-1	-5	2
CN1CCc2cccc3c2[C@H]1Cc1ccc(O)c(O)c1-3	76*!	-20	-90*	-7	43*!
CC(=O)N1CCCc2cc(S(=O)(=O)N3CCCC(C(=O)NCc4ccccc4Cl)C3)ccc21 (stereo unspecified)	3	5	-42*!	-9	1
Cc1ccc2c(c1)C(c1ccccc1)N(C(=O)c1ccc(S(=O)(=O)N3CCCCC3)cc1)CC(=O)N2 (stereo unspecified)	-4	.	-48*	-2	5
CCn1c(C(=O)O)c(CC(=O)NC2CCCCCC2)c2ccccc21	7	-89*	-4	3	-2
CC(C)(C)NC(=O)CSc1nnnn1C(C)(C)C	0	?	-38*	-10	4
O=C(O)CCc1ccc(-c2ccc(F)cc2)n1NC(=O)c1ccco1	2	17	-88*	-4	1
COc1ccc(C(C[N+](=O)[O-])c2c(-c3ccccc3)cc3ccccn23)cc1 (stereo unspecified)	-3	-50*	5	-1	7
Cc1ccc(N2CCN(C(=O)C3CCCN(c4ncnc5c4nc4n5CCCCC4)C3)CC2)c(C)c1 (stereo unspecified)	1	25	-11	3	10
CCc1ccc(CNC(=O)CCc2c(C)nn(-c3ccc(N4CCCCC4)nn3)c2C)cc1	-7	.	14	-4	1
COCCn1ccc2c(OCC(=O)Nc3cccc(OC)c3)cccc2c1=O	5	.	.	-1	2
CCCCc1cc(O)c(CCCC)c(O)c1	-4	-13	-8	-11	102*
SMILES	D3 ag	D3 antag	D1 antag	D1 PAM	D1 ag
CCCCOC(=O)C[N+](C)(C)CCOC1CC2CCC1(C)C2(C)C (stereo unspecified)	-9	-3	2	-2	0
O=C(NCc1cccs1)C1CCN(C(=O)NCc2ccccc2)CC1	-1	2	-84*	0	-1
CCOc1ccc(CCNC(=O)Cn2nc(-c3ccc(C)cc3)ccc2=O)cc1OCC	-4	.	7	1	-2
COc1ccc(-c2cc(OC(=O)c3cccc(Cl)c3)c3c(C)oc(C)c3c(=O)c2)cc1	2	.	2	-3	3
Cc1cccc(-n2ncc(C(=O)N3CCN(Cc4ccccc4)CC3)c2C2CCN(C(=O)OC(C)(C)C)CC2)c1	1	.	0	8	0
COc1ccc(C(=O)/C(C#N)=N/Nc2cccc([N+](=O)[O-])c2)cc1	5	28	-32*	-9	20

Compound activity deposited in PubChem by National Center for Advancing Translational Sciences (NCATS).
